Laboratory results: PubChem BioAssay AID1981 (Southern Research Specialized Biocontainment Screening …, 2009)
Hit rate of the full screen: of about 2,200 compounds, about 480 (22%) were called active. No rule for the calls is given here. Not all results are given here. Entries with a potency or affinity are not part of this list.

Assay: S. Typhimurium GFP fluorescence dose response in modified counterscreen for PhoP regulon inhibitor project (AID 1981);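 also: 0% = induced DMSO wells and 100% = uninduced wells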
Conditions: 4 h; series mostly up to 150 µM; inhibition: at the top concentration

SMILES | inhibition
CCCCCNS(=O)(=O)c1cc(C)ccc1OC | 2.03% (inactive)
O=C1Nc2ccccc2C(O)(C(=O)N2CCCCC2)N1c1ccccc1 (stereo not given) | 0.43% (inactive)
Cc1cc(C2=NNC(=NC3CC3)SC2)c(C)n1Cc1ccco1 | -6.12% (inactive)
Cc1cccc(OCCCSc2nc3ccc(C)cc3[nH]2)c1 | 8.72% (inactive)
C=C(C)Cn1c(CCn2c3ccccc3c3ccccc32)n[nH]c1=S | -5.59% (inactive)
N#C/C(=C\c1c(Cl)cccc1Cl)c1nc2ccccc2[nH]1 | 0.17% (inactive)
COCc1cc(C)nc(N2CCc3ccccc32)c1C#N | -15% (inactive)
CCOc1ccc2nc(COC(=O)c3ccco3)c(C(C)=O)[n+]([O-])c2c1 | 5.1% (inactive)
COc1ccc(-c2csc(NC(=O)C3CCCO3)n2)cc1 (stereo not given) | -2.8% (inactive)
Cc1ccc(C[n+]2cc(-c3ccc(Cl)cc3)n3c2CCC3)cc1 | 0.58% (inactive)
CCOC(=S)SCC(=O)Nc1nc(-c2ccccc2)cs1 | -12.2% (inactive)
COc1ccc2cc(C)c3nnc(SCC(=O)Nc4nc(-c5ccccc5)cs4)n3c2c1 | -5.19% (inactive)
Cc1ccc(NC(=O)CCN2CCc3ccccc3C2)cc1 | 8.78% (inactive)
CN(C)CC(=O)Nc1nc(-c2ccccc2)cs1 | 2.72% (inactive)
CCCCCOC(=O)C1=C(C)Nc2nnnn2C1c1ccc(OC)c(OC)c1OC (stereo not given) | -12.6% (inactive)
Cc1ccc(Nc2nc(CSc3nnc(-c4ccc(F)cc4)n3C)cs2)cc1 | 12.9% (inactive)
CSc1cccc(NC(=O)COc2cccc3ccccc23)c1 | 26.1% (inactive)
COc1ccc(OC)c(NC(=S)NCCCN2CCOCC2)c1 | -26.3% (inactive)
COc1ccccc1NC(=S)NNC(=O)c1c(Cl)c(C)nn1C | -16.2% (inactive)
C=CCN(CC=C)Cc1c[nH]c2ccccc12 | -6.22% (inactive)
Cc1cc(C)[n+](C2C3CC4CC(C3)CC2C4)o1 (stereo not given) | -3.92% (inactive)
Cc1cccc(-n2c(N)cc(=O)[nH]c2=S)c1C | 35.5% (inactive)
CCOC(=O)c1c(N)ssc1=S | -4.32% (inactive)
O=C1c2ccccc2NC(c2ccc(-c3cccc(Cl)c3)o2)N1O (stereo not given) | 39.3% (inactive)
COc1cccc(C2Nc3ccccc3C(=O)N2O)c1O (stereo not given) | 20.4% (inactive)

SMILES | inhibition
O=C(OCCN1C(=O)c2ccccc2C1=O)c1ccc(S(=O)(=O)N2CCCCCC2)cc1 | -5.15% (inactive)
CCOC(=O)c1ccc2c(c1)C(=O)N(C1CCCCC1)C2=O | -0.64% (inactive)
Cc1ccc([N+](=O)[O-])cc1NC(=O)CN(C(=O)c1ccc(Cl)cc1)C1CCCCC1 | 3.93% (inactive)
Cc1cc(NC(=O)c2ccccc2-c2ccccc2)ccc1Br | 3.71% (inactive)
CN1c2ccccc2C(=O)NC1c1ccc([N+](=O)[O-])s1 (stereo not given) | -1.37% (inactive)
CCN(CC)Cc1c[nH]c2c(C(=O)OC)cccc12 | -10.6% (inactive)
O=C(C1CCN(C2CC(=O)N(Cc3ccccc3)C2=O)CC1)N1CCCCCC1 (stereo not given) | -1.1% (inactive)
N#Cc1c(N)n[nH]c1-c1cc2c([nH]1)CCCC2 | 4.52% (inactive)
O=C(NCc1ccco1)c1c2c(nc3ccccc13)CCC2 | -6.14% (inactive)
Cc1[nH]c2ccccc2c1C(=O)CN1CCSCC1 | -4.49% (inactive)
c1ccc(C2CNCc3c2ccc2ccccc32)cc1 (stereo not given) | 12.6% (inactive)
CCOc1ccc(CSC(CC(=O)O)C(=O)O)cc1 (stereo not given) | 0.82% (inactive)
O=C(CCN1C(=O)c2ccccc2S1(=O)=O)Nc1ccc2c(c1)OCCO2 | 1.94% (inactive)
CCOC(=O)c1cc2ccc(OC)c(OC)c2c(=O)s1 | -12.9% (inactive)
COc1cccc(NC(=O)CNC(=O)c2cccs2)c1 | -4.85% (inactive)
Cc1ccccc1Cn1nc(C)c(NC(=O)c2noc3c2CCc2ccccc2-3)c1C | -13.4% (inactive)
O=C1C(c2ccc(F)cc2)N(Cc2ccc3c(c2)OCO3)C(=O)CN1C1CCCCCC1 (stereo not given) | -19.2% (inactive)
COc1ccc(NC2=NC3(CCCCC3)N=C(N)N2)cc1 | -11.8% (inactive)
CCOC(=O)c1c(C)[nH]c(C)c1C(=O)CSc1ncccn1 | -9.71% (inactive)
Cc1cccn2cc(CSc3nnc(Nc4ccc(C(C)C)cc4)s3)nc12 | -0.41% (inactive)
CC1CCN(C(=O)c2ccc3c(c2NCCO)C(=O)c2ccccc2C3=O)CC1 | 4.02% (inactive)
CSc1nsc(SCC(=O)Nc2ccc(C(C)=O)cc2)n1 | -16.7% (inactive)
CN(C(=O)/C=C/c1ccccc1)C1CCS(=O)(=O)C1 (stereo not given) | -5.09% (inactive)
Cc1cc(C)nc(N(C#N)C(C)C(=O)N(C)C)n1 (stereo not given) | -16% (inactive)
Cc1c(C)n(Cc2ccccc2)c2ncnc(N)c12 | -0.12% (inactive)

SMILES | inhibition
O=c1[nH]c(CN2CC=C(c3ccccc3)CC2)nc2cc(C(F)(F)F)ccc12 | 3.42% (inactive)
COc1ccc(Nc2nc(-c3cccc([N+](=O)[O-])c3)nc3ccccc23)cc1 | -16% (inactive)
COc1ccccc1Nc1nc(NCc2ccco2)c2ccccc2n1 | 12.3% (inactive)
BrC(=C\c1ccccc1)/C=N/N1CCN(c2ccccn2)CC1 | -4.11% (inactive)
C/C(CC(=O)Nc1ccc(Cl)c(C(F)(F)F)c1)=N\NC(=O)c1cccc(O)c1 | 8.6% (inactive)
N=c1n(Cc2ccc(Cl)cc2)c2ccccc2n1CC(O)c1ccco1 (stereo not given) | 2.34% (inactive)
N=c1n(CCO)c2ccccc2n1Cc1ccc(Cl)cc1 | 8.73% (inactive)
C#CCN1C(=O)C(O)(CC(=O)c2ccc(OC)c(OC)c2)c2ccccc21 (stereo not given) | -14.4% (inactive)
CCCCCCCCOC(=O)C1=C(C)Nc2nnnn2C1c1cccs1 (stereo not given) | -13% (inactive)
COc1ccc(Oc2ccccc2/C=N/O)cc1 | 2.01% (inactive)
COC(=O)c1ccc(COC(=O)c2ccccn2)cc1 | 0.02% (inactive)
CCNC(=S)NNC(=O)c1ccc(OC(F)F)cc1 | -6.15% (inactive)
CC(C)NC(=O)CSc1nc(N)c(NC(=O)c2ccccc2F)c(=O)[nH]1 | -13.4% (inactive)
Cc1cc(C)c2c(=O)[nH]c(SCC(=O)Nc3ccc(N(C)C)cc3)nc2n1 | 22.4% (inactive)
CCOC(=O)C1=C(C)NC(=S)NC1c1ccc(OC(=O)c2ccco2)cc1 (stereo not given) | -2.14% (inactive)
COc1ccc(NC2=NC(=S)N(c3cccc(C)c3)C23CCCCC3)cc1 | -1.25% (inactive)
Cc1cccc(NC(=O)c2ccc(Cn3cc(C(F)(F)F)ccc3=O)cc2)c1 | -3.63% (inactive)
O=C(O)/C=C/C(=O)Nc1cccc(C(F)(F)F)c1 | -8.86% (inactive)
CN(C)CC(C(=O)c1ccccc1)c1ccccc1 (stereo not given) | 23.2% (inactive)
Cc1ccc(C(=O)NCc2ccc(Cl)cc2)o1 | 2.23% (inactive)
Cc1ccc(C(=O)Nc2ccc3c(c2)OCO3)o1 | 10.9% (inactive)
O=C(NC(c1ccc(Cl)cc1)c1c(O)ccc2ccccc12)c1ccccc1 (stereo not given) | -19% (inactive)
Cc1ccc2cccnc2c1NC(=S)NC(=O)c1ccccc1 | 24.2% (inactive)
CCCCCn1c(C(C)NC(=O)CCC)nc2ccccc21 (stereo not given) | -0.25% (inactive)
O=C(CCc1ccccc1)Nc1nc2ccc(S(=O)(=O)N3CCOCC3)cc2s1 | 30% (inactive)
